Data from the supplement of paper PMC10849652.
The full data set covers some 7,900 targets. This sample favours those with a hit. About 0.6% of all pairs of compound and target were hits. A number with no mark means an inactive call.

Key:
Experiment in all cases: log2 fold change, soluble protein after heating vs DMSO (PISA); higher = thermal stabilisation; K562 cells, 10 uM, 30 min; active = over 0.2 and 3.5 SD of the protein, either way, in both replicates (recomputed)
saracatinib = compound: CN1CCN(CCOc2cc(OC3CCOCC3)c3c(Nc4c(Cl)ccc5c4OCO5)ncnc3c2)CC1 [saracatinib]
In short: (§1)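 K562 cells at 2×10^6 cells/mL were treated with 10 μM compound for 30 min. Aliquots were heated for 3 min across 48°C-58°C, pooled, and extracted in PBS with 0.5% NP-40 at 4°C; soluble protein was the supernatant after 21,000xg for 90 min. Soluble protein was quantified by TMTpro 16plex LC-MS/MS with channel sums equalised, and reported as log2 fold change in thermal stability against DMSO controls, with values from duplicates.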

sotrastaurin = compound: CN1CCN(c2nc(C3=C(c4c[nH]c5ccccc45)C(=O)NC3=O)c3ccccc3n2)CC1 [sotrastaurin]
In short: as §1

alvocidib = compound: CN1CC[C@H](c2c(O)cc(O)c3c(=O)cc(-c4ccccc4Cl)oc23)[C@H](O)C1 [alvocidib]
In short: as §1

Tubastatin A = compound: CN1CCc2c(c3ccccc3n2Cc2ccc(C(=O)NO)cc2)C1 [Tubastatin A]
In short: as §1

[1] = compound: CNC(=O)C1=CC=CC=C1NC2=NC(=NC=C2Cl)NC3=C(C=C(C=C3)N4CCOCC4)OC
In short: as §1

defactinib = compound: CNC(=O)c1ccc(Nc2ncc(C(F)(F)F)c(NCc3nccnc3N(C)S(C)(=O)=O)n2)cc1 [defactinib]
In short: as §1

rucaparib = compound: CNCc1ccc(-c2[nH]c3cc(F)cc4c3c2CCNC4=O)cc1 [rucaparib]
In short: as §1

[2] = compound: CNc1nc(-c2ccc3c(N)n[nH]c3c2)cc(N2C[C@@H](C(=O)NC3CCCCC3)CC[C@H]2C)n1
In short: as §1

encorafenib = compound: COC(=O)N[C@@H](C)CNc1nccc(-c2cn(C(C)C)nc2-c2cc(Cl)cc(NS(C)(=O)=O)c2F)n1 [encorafenib]
In short: as §1

[3] = compound: COC(=O)[C@H](CCSC)NC(=O)C1=C(C=C(C=C1)NC[C@H](CS)N)C2=CC=CC=C2
In short: as §1

[4] = compound: COC1=CC=C(C=C1)CN2C=CC3=C2C=C(C=C3)C(=O)NO
In short: as §1

filanesib = compound: CON(C)C(=O)N1N=C(c2cc(F)ccc2F)S[C@@]1(CCCN)c1ccccc1 [filanesib]
In short: as §1

zotarolimus = compound: CO[C@H]1C[C@@H]2CC[C@@H](C)[C@@](O)(O2)C(=O)C(=O)N2CCCC[C@H]2C(=O)O[C@H]([C@H](C)C[C@@H]2CC[C@H](n3cnnn3)[C@H](OC)C2)CC(=O)[C@H](C)/C=C(\C)[C@@H](O)[C@@H](OC)C(=O)[C@H](C)C[C@H](C)/C=C/C=C/C=C/1C [zotarolimus]
In short: as §1

idasanutlin = compound: COc1cc(C(=O)O)ccc1NC(=O)[C@@H]1N[C@@H](CC(C)(C)C)[C@](C#N)(c2ccc(Cl)cc2F)[C@H]1c1cccc(Cl)c1F [idasanutlin]
In short: as §1

alisertib = compound: COc1cc(Nc2ncc3c(n2)-c2ccc(Cl)cc2C(c2c(F)cccc2OC)=NC3)ccc1C(=O)O [alisertib]
In short: as §1

[5] = compound: COc1cc2nc(-c3cc(F)ccc3O)nc(N[C@@H]3CNC[C@H]3C(C)(C)O)c2cc1OC
In short: as §1

gefitinib = compound: COc1cc2ncnc(Nc3ccc(F)c(Cl)c3)c2cc1OCCCN1CCOCC1 [gefitinib]
In short: as §1

[6] = compound: COc1cccc2cc(-c3nc([C@H]4CC[C@H](C(=O)O)CC4)n4ncnc(N)c34)[nH]c12
In short: as §1

lapatinib = compound: CS(=O)(=O)CCNCc1ccc(-c2ccc3ncnc(Nc4ccc(OCc5cccc(F)c5)c(Cl)c4)c3c2)o1 [lapatinib]
In short: as §1

pictilisib = compound: CS(=O)(=O)N1CCN(Cc2cc3nc(-c4cccc5[nH]ncc45)nc(N4CCOCC4)c3s2)CC1 [pictilisib]
In short: as §1

Chain of UniProt Q4KMP7 (Q4KMP7 whole entry, looked up): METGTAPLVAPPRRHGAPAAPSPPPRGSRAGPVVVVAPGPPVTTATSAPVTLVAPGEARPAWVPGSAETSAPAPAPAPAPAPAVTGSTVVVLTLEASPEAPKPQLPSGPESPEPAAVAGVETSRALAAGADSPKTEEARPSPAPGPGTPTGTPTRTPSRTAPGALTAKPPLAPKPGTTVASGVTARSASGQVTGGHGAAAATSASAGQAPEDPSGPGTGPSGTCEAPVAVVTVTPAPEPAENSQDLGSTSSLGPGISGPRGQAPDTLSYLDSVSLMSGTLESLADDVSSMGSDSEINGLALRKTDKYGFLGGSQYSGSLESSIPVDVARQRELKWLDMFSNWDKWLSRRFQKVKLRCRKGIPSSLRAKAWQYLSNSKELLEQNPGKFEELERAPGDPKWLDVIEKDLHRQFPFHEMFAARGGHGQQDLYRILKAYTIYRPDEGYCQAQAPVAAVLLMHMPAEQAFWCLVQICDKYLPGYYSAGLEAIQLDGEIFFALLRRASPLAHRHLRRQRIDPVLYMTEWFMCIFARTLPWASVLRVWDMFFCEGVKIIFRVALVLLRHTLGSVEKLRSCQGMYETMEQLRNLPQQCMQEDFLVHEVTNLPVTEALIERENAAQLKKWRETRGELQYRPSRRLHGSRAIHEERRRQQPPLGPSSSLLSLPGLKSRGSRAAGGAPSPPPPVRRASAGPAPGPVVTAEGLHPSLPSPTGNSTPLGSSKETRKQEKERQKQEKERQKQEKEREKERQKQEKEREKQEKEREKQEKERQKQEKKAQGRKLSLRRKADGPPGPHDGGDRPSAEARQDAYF
Chain of UniProt Q15208 (Q15208 whole entry, looked up): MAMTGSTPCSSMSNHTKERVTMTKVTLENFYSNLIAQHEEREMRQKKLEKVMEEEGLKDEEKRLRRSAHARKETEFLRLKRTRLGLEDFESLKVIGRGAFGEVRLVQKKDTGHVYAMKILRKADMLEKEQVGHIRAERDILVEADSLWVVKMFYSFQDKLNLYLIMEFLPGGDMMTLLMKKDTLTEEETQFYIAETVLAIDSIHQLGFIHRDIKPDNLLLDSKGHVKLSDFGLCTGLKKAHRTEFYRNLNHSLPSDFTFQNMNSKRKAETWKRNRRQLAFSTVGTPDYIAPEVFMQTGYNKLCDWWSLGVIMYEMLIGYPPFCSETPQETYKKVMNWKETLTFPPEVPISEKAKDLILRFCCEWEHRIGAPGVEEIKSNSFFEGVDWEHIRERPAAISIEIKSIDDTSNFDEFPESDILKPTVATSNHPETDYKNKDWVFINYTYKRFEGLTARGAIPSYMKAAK
Chain of UniProt Q13586 (Q13586 whole entry, looked up): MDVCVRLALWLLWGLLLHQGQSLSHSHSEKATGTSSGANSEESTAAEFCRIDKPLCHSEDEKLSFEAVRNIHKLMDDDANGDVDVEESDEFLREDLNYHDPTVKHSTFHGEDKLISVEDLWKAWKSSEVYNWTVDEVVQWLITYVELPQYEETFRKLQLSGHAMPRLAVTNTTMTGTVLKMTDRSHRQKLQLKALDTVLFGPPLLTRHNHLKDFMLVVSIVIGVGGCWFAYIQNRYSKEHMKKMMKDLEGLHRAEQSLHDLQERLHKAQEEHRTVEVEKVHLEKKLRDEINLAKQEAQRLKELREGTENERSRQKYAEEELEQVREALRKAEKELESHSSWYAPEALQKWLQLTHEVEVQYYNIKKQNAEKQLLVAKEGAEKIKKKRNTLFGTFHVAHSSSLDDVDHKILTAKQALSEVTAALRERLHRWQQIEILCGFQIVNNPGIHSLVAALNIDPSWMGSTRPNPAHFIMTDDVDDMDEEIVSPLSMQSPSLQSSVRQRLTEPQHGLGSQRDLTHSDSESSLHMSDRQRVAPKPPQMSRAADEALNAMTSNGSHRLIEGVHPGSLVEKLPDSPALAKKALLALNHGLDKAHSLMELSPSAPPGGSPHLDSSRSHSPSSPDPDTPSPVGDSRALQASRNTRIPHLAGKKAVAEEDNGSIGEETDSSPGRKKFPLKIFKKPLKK
Chain of UniProt Q96BW9 (Q96BW9 whole entry, looked up): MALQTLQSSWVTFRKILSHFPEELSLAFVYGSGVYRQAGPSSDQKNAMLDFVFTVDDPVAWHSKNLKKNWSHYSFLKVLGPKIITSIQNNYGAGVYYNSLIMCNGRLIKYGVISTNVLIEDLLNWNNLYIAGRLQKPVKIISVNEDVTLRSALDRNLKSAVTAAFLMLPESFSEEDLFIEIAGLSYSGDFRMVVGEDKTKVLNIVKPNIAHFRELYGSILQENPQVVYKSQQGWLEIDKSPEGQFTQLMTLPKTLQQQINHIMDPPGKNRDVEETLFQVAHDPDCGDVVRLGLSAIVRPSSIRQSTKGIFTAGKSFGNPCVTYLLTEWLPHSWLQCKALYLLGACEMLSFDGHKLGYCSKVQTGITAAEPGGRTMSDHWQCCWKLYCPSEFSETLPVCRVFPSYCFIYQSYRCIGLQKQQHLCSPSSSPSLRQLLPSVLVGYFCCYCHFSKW
Chain of UniProt Q9ULP9 (Q9ULP9 whole entry, looked up): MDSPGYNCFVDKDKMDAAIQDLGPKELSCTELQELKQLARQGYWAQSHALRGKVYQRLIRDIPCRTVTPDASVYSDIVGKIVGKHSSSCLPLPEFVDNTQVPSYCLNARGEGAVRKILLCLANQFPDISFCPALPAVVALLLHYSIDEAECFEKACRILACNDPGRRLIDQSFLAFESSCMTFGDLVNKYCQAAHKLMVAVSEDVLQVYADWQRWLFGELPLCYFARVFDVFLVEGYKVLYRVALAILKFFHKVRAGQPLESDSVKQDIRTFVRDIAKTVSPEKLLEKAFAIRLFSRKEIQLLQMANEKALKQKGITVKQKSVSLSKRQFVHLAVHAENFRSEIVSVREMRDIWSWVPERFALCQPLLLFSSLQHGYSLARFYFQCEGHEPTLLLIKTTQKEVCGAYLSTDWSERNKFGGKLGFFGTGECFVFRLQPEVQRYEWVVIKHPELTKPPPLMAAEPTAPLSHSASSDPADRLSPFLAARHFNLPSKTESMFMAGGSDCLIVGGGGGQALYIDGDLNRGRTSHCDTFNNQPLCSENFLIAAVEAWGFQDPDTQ
Chain of UniProt Q6P1M0 (Q6P1M0 whole entry, looked up): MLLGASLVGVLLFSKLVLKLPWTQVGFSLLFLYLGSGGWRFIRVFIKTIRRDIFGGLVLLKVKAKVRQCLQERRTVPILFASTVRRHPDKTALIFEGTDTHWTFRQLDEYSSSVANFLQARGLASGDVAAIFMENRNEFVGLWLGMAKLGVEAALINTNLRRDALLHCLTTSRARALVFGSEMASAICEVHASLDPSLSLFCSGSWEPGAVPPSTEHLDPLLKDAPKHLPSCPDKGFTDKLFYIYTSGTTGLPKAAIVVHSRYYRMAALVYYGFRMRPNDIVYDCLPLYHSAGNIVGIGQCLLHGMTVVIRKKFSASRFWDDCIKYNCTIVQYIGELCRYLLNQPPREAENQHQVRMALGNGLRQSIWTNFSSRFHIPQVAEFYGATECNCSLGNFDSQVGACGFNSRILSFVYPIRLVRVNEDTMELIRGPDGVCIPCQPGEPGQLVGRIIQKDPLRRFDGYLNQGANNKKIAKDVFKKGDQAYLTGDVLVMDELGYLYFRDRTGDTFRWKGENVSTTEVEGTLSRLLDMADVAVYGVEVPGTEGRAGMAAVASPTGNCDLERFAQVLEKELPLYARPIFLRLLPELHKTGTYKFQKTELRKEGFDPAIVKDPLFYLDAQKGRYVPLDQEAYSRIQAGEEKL
Chain of UniProt P51692 (P51692 whole entry, looked up): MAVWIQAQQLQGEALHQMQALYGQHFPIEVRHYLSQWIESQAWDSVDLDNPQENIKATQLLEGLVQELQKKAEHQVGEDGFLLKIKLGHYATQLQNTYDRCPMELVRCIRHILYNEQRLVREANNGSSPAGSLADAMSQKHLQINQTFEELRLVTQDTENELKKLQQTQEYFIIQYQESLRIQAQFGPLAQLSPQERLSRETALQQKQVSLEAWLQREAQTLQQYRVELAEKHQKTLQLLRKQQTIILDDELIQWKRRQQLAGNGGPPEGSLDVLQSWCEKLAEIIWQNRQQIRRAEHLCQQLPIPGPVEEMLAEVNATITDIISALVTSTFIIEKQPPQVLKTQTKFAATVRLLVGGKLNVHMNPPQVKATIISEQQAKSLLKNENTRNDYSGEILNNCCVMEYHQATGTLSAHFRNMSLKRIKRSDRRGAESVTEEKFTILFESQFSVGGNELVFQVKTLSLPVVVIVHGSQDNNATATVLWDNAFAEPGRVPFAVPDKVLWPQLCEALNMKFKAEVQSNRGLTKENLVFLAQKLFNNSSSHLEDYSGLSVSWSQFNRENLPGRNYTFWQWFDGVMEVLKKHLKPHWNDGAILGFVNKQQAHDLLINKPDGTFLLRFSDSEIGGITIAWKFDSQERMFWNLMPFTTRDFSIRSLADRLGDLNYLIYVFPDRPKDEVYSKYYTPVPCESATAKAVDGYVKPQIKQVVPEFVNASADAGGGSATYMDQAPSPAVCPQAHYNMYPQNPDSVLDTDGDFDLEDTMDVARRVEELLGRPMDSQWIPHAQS
Chain of UniProt Q9P2R7 (Q9P2R7 whole entry, looked up): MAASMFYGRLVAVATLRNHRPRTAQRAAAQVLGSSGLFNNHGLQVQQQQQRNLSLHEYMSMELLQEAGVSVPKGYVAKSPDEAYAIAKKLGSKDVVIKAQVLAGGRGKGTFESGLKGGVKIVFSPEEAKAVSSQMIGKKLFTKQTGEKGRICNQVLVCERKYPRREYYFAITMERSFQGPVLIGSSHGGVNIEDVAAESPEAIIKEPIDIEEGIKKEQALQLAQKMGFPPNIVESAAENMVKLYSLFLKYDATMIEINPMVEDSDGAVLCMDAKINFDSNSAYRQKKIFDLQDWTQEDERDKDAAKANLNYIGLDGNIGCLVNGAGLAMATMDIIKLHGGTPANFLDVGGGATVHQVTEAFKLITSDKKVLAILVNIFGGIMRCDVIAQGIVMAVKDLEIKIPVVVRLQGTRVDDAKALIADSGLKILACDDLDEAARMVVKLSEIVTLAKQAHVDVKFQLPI
Chain of UniProt P62318 (P62318 whole entry, looked up): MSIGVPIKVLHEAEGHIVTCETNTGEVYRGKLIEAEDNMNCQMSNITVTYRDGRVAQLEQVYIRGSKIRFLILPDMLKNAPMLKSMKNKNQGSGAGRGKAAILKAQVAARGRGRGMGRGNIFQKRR

| Target | log2 fold change (saracatinib) | log2 fold change (sotrastaurin) | log2 fold change (alvocidib) | log2 fold change (Tubastatin A) | log2 fold change [1] | log2 fold change (defactinib) | log2 fold change (rucaparib) | log2 fold change [2] | log2 fold change (encorafenib) | log2 fold change [3] | log2 fold change [4] | log2 fold change (filanesib) | log2 fold change (zotarolimus) | log2 fold change (idasanutlin) | log2 fold change (alisertib) | log2 fold change [5] | log2 fold change (gefitinib) | log2 fold change [6] | log2 fold change (lapatinib) | log2 fold change (pictilisib) |
| --- | --- | --- | --- | --- | --- | --- | --- | --- | --- | --- | --- | --- | --- | --- | --- | --- | --- | --- | --- | --- |
| SNRPD3 (UniProt P62318) | 0.004 | 0.068 | 0.069 | -0.097 | 0.038 | 0.137 | 0.017 | -0.098 | -0.027 | -0.003 | -0.169 | 0.152 | -0.051 | 0.025 | -0.132 | 0.039 | -0.019 | 0.023 | 0.028 | 0.064 |
| SPECC1 (UniProt Q5M775) | -0.171 | 0.093 | 0.06 | -0.024 | -0.069 | 0 | 0.091 | -0.104 | -0.015 | -0.062 | -0.357 (active) | 0.064 | 0.038 | -0.111 | -0.019 | -0.014 | 0.028 | 0.309 (active) | -0.006 | 0.08 |
| TK1 (UniProt P04183) | 0.067 | 0.036 | -0.028 | 0.034 | -0.013 | -0.021 | -0.015 | -0.003 | -0.005 | 0.024 | -0.012 | -0.258 (active) | -0.023 | -0.011 | -0.034 | 0.021 | -0.018 | 0.073 | -0.009 | 0.045 |
| SUCLA2 (UniProt Q9P2R7) | -0.013 | 0.03 | 0.011 | 0.024 | 0.011 | -0.037 | -0.029 | -0.048 | 0.021 | -0.008 | -0.004 | -0.096 | 0.01 | -0.074 | 0.104 | 0.093 | 0.022 | 0.018 | -0.05 | 0.109 |
| STAT5B (UniProt P51692) | -0.231 | -0.083 | -0.023 | 0.045 | -0.053 | -0.33 | 0.105 | 0.138 | 0.073 | -0.052 | 0.13 | -0.036 | 0.112 | 0.086 | -0.038 | -0.115 | 0.046 | -0.094 | 0.029 | -0.148 |
| TBC1D10B (UniProt Q4KMP7) | -0.025 | -0.036 | -0.036 | 0.001 | -0.015 | -0.008 | 0.094 | 0.009 | 0.048 | -0.023 | -0.001 | 0.062 | 0.011 | 0.032 | -0.088 | -0.088 | 0.008 | -0.042 | 0.041 | -0.002 |
| TBC1D24 (UniProt Q9ULP9) | -0.025 | -0.016 | -0.379 (active) | -0.044 | -0.075 | -0.106 | -0.148 | 0.077 | -0.011 | -0.005 | 0.032 | -0.145 | 0.006 | -0.127 | -0.102 | -0.028 | 0.007 | 0.05 | 0.032 | -0.082 |
| SMG1 (UniProt Q96Q15) | -0.039 | 0.041 | -0.085 | 0.014 | 0.042 | 0 | 0.025 | -0.12 | 0.023 | 0.017 | -0.142 | 0.061 | -0.001 | -0.038 | -0.002 | 0.055 | 0.008 | -0.047 | 0.003 | 0.018 |
| STK38 (UniProt Q15208) | -0.02 | -0.055 | -0.12 | -0.016 | -0.073 | -0.127 | 0.058 | 0.005 | 0.104 | -0.064 | 0.029 | -0.024 | 0.036 | -0.009 | 0.007 | -0.006 | -0.038 | -0.01 | -0.001 | 0.146 |
| SLC27A4 (UniProt Q6P1M0) | -0.035 | 0.035 | -0.09 | -0.005 | -0.083 | -0.084 | 0.06 | 0.072 | 0.018 | -0.05 | 0.134 | 0.038 | 0.056 | -0.084 | -0.001 | 0.032 | 0.033 | -0.022 | 0.055 | -0.078 |
| TAMM41 isoform 3 (UniProt Q96BW9) | -0.009 | -0.003 | 0.027 | -0.043 | -0.037 | 0.015 | 0.036 | -0.006 | 0.01 | -0.007 | -0.027 | -0.09 | -0.009 | -0.122 | 0.019 | -0.169 | -0.025 | 0.112 | 0.021 | 0.027 |
| STIM1 (UniProt Q13586) | 0.003 | 0 | -0.075 | -0.029 | -0.001 | -0.048 | 0.011 | -0.047 | 0.052 | 0.032 | 0.048 | -0.123 | 0.041 | 0.02 | -0.029 | -0.218 | 0 | 0.037 | -0.011 | 0.036 |
